Compounds with a hit are over-represented: about 12% of the library has one in this group of screens.
JMJD2A Tudor inh: JMJD2A Tudor domain (human) inhibition | AlphaScreen JMJD2A-Tudor / H3K4me3 peptide binding | Potency, µM (top dose mostly 114 µM), for inactives: top-dose activity change, negative = inhibition, most hits filed as inhibitors | 390,000 compounds, 4.4% hits; note: % is set by controls: 0 for no effect and ±100 for the full control effect; nearly all actives have a fitted effect of over 50% in size
G9a inh: G9a (human) methyltransferase inhibition | Q96KQ7 | G9a H3K9 monomethylation, AlphaScreen, 2 h | Potency, µM (doses to about 102 µM), for the others: top-dose activity, negative = inhibition, most hits filed as inhibitors | 350,000 compounds, 8.8% hits | AID 504332; note: % is set by controls: 0 for no effect and ±100 for the full control effect; nearly all actives have a fitted effect of over 75% in size
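Signal arises when biotinylated H3K9 peptide, once monomethylated, bridges streptavidin donor and antibody-captured acceptor beads. Enzyme at 20 nM was preincubated 15 min with test compounds; peptide 500 nM and SAM 20 uM then reacted for 2 h.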
Sfp inh: Sfp phosphopantetheinyl transferase inhibition; 310,000 compounds, 3.5% hits; Potency, µM, for the others: largest response in the series, negative = inhibition, actives largely listed as inhibitors; Q9F4F7; Biochemical Sfp PPTase activity, qHTS; AID 1490;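 note: the enzyme is Sfp with the accession as filed and its product quenches rhodamine fluorescence; 0% = enzyme reaction without inhibitor and -100% = no enzyme wells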
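Fluorescence-quenching assay: 15 nM Sfp-PPTase preincubated 15 min at room temperature with compound, then 5 uM rhodamine-CoA and 12.5 uM BHQ-2-labelled YbbR peptide added. Fluorescence (ex 525/em 598 nm) read at start and after 30 min; difference gives rate.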
BAZ2B block: inhibitors of human BAZ2B bromodomain; Q9UIF8; AlphaScreen BAZ2B-H3K14Ac peptide displacement; Potency, µM (titrated, usually from 114 µM), for inactives: at the top dose activity change, negative = inhibition, usual class: inhibitors; 360,000 compounds, 4.4% hits; AID 504333; note: % is set by controls: 0 for no effect and ±100 for the full control effect; nearly all actives have a fitted effect of over 60% in size
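BAZ2B 50 nM plus b-H3(5-23)K14Ac 50 nM, PBS pH 7.4/0.01% Tween-20, 30 min RT; compound added (max 110 uM), 30 min RT; streptavidin donor/Ni-chelate acceptor beads 10 ug/mL final, 20 min dark; AlphaScreen read.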
HP1b chromo inh: blocks HP1-beta chromodomain binding to methylated histone tails; P83916; 390,000 compounds, 0.56% hits; Potency, µM (highest dose often 114 µM), for the others: top-dose activity change, negative = inhibition, most hits filed as inhibitors; AID 540317; AlphaScreen HP1-beta / biotin-H3K9me3 peptide binding; note: nearly all actives have a fitted effect of over 70% in size
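HP1-beta protein (50 nM final) preincubated 30 min at room temperature with biotinylated H3(1-18)K9me3 peptide (50 nM) in PBS pH 7.4, 0.01% Tween-20, then compound added for 30 min. AlphaScreen streptavidin donor/nickel chelate acceptor beads (10 ug/mL final), 30 min dark, luminescence read.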
Numbers without * were called inactive; [ ] = dose if it differs, or a comment. Calls come from the whole dose curve; as a rule, active = well fitted curve in the direction sought with a large enough effect; inconclusive = small, poorly fitted or top-dose-only effect, or another doubt; inactive = no such curve, though single readings can be large; an effect the other way counts as inactive or inconclusive. Potency is the fitted concentration of half-maximal effect.

Screening CCc1ccc(NC(=O)Cn2c(=O)n(CCc3ccccc3)c(=O)c3sc4ccccc4c32)cc1 returned JMJD2A Tudor inh -9%, G9a inh -1%[59 µM], BAZ2B block -11% and HP1b chromo inh 15%.
Screening CC(=O)Nc1ccc(NC(=O)c2ccco2)cc1 returned JMJD2A Tudor inh -7%, G9a inh 18%[2.33 µM], Sfp inh 17%, BAZ2B block 10% and HP1b chromo inh 23%.
`O=S(=O)(c1ccccc1)c1nc(-c2cccs2)oc1NCCCn1ccnc1` gave JMJD2A Tudor inh inconclusive, G9a inh -1%[12.7 µM], Sfp inh -6%, BAZ2B block inconclusive and HP1b chromo inh 20%.
CC(C)(C)OC(=O)N1CCC(C(=O)Nc2ccc(C(=O)NCCc3ccccc3)cc2)CC1 was read as JMJD2A Tudor inh -10% and HP1b chromo inh 37%.
`Oc1ccc(/C=N/Nc2nc(N3CCCC3)nc(N3CCCC3)n2)cc1O` gave JMJD2A Tudor inh inconclusive, G9a inh 10µM*, Sfp inh 20µM*, BAZ2B block -22% and HP1b chromo inh 10%.
Screening S=c1[nH]nc(-c2ccncc2)n1/N=C/c1cccc2ccccc12 returned G9a inh 1.1µM*, Sfp inh -6% and BAZ2B block -7%.
For CCC(CC)C1C(C#N)=C(N)SC(N)=C1C#N the results were JMJD2A Tudor inh inconclusive, G9a inh inconclusive, Sfp inh 10%, BAZ2B block -2% and HP1b chromo inh 55%.
For CCC(C)/C(C)=N/NC(=O)c1ccc(CSc2nc3ccccc3s2)cc1 (stereo not drawn) the results were JMJD2A Tudor inh -19%, G9a inh 9%[59 µM], Sfp inh 2%, BAZ2B block -5% and HP1b chromo inh 31%.
For CCOC(=O)c1cnc2nc(NCc3cccc(Br)c3)[nH]n2c1=O the results were JMJD2A Tudor inh -19%, G9a inh inconclusive, BAZ2B block -17% and HP1b chromo inh 28%.
`CCOc1ccccc1C(=O)Nc1ccccc1C(N)=O` gave JMJD2A Tudor inh -12%, G9a inh -31%[12.7 µM], Sfp inh -1%, BAZ2B block 13% and HP1b chromo inh 18%.
O=c1c(-c2ccc(F)c(F)c2)nc2cncnc2n1Cc1ccccc1Cl was read as G9a inh 8%[12.7 µM] and Sfp inh inconclusive.
O=C(Nc1c(C(=O)Nc2ccc(F)cc2)oc2ccccc12)c1cc2ccccc2o1 was read as JMJD2A Tudor inh -6%, G9a inh 7%[59 µM], BAZ2B block 0% and HP1b chromo inh 41%.
Cc1ccc(OCC(=O)N/N=C\c2ccc(-c3cccc(C(=O)O)c3)o2)c(C)c1 was read as JMJD2A Tudor inh -36%, G9a inh 35µM*, Sfp inh inconclusive, BAZ2B block inconclusive and HP1b chromo inh -2%.
`Cc1ccc(Cl)c(OCCCCN2CCC(C)CC2)c1` gave JMJD2A Tudor inh 0% and HP1b chromo inh 33%.
`CSc1nsc(SCC(=O)Nc2ccc(O)c(C(=O)O)c2)n1` gave JMJD2A Tudor inh -13%, G9a inh 40µM*, Sfp inh -28%, BAZ2B block -14% and HP1b chromo inh 27%.
`C=CCOc1c(Br)cc(CNn2cn[nH]c2=S)cc1OC` gave JMJD2A Tudor inh 79µM*, G9a inh -131%[59 µM], Sfp inh -10%, BAZ2B block -11% and HP1b chromo inh 22%.
`O=c1c2ccccc2c(C=NCc2ccccn2)c(O)n1-c1ccccc1Cl` gave JMJD2A Tudor inh inconclusive, G9a inh inconclusive, Sfp inh -15%, BAZ2B block inconclusive and HP1b chromo inh -17%.
`COc1ccccc1N=Cc1c(C)[nH]n(-c2ccc(C)cc2C)c1=O` gave JMJD2A Tudor inh inconclusive, G9a inh 50µM*, Sfp inh -6%, BAZ2B block -32% and HP1b chromo inh inconclusive.
`O=C(Nc1ccccc1)c1ccc(Nc2c([N+](=O)[O-])cc([N+](=O)[O-])c3ccccc23)cc1` gave JMJD2A Tudor inh -17%, G9a inh 19%[59 µM], Sfp inh 10%, BAZ2B block inconclusive and HP1b chromo inh 20%.
For O=[N+]([O-])c1ccc(/C=N/n2c(C3CCCCC3)n[nH]c2=S)cc1 the results were JMJD2A Tudor inh 89µM*, G9a inh inconclusive, Sfp inh -8%, BAZ2B block -30% and HP1b chromo inh -1%.
Screening CCN(CC)C(=O)CC(c1ccc(N(C)C)cc1)c1c(OC)cc(OC)c2ccc(=O)oc12 (stereo not drawn) returned JMJD2A Tudor inh 45µM*, G9a inh inconclusive, Sfp inh 9%, BAZ2B block inconclusive and HP1b chromo inh -18%.
For Cc1ccc(S(=O)(=O)/N=C2\C=C(NS(=O)(=O)c3ccccc3)C(=O)c3ccccc32)cc1 the results were JMJD2A Tudor inh 32µM* and HP1b chromo inh inconclusive.
Cc1[nH]c(=S)sc1Cc1ccc(F)cc1 was read as JMJD2A Tudor inh 40µM*, G9a inh 2µM*, Sfp inh -19%, BAZ2B block -34% and HP1b chromo inh -7%.
For COc1ccc(OCc2cc(C(=O)N3C[C@@H](C)O[C@@H](C)C3)no2)c(Cl)c1 the results were JMJD2A Tudor inh -9%, Sfp inh 4%, BAZ2B block -8% and HP1b chromo inh 21%.
Screening CN(C)CCCOc1ccc(C(C)(C)c2ccccc2)cc1 returned JMJD2A Tudor inh 1.6µM*, G9a inh inconclusive, Sfp inh -28%, BAZ2B block 50µM* and HP1b chromo inh inconclusive.
For COc1ccc(CN(CCCN2CCOCC2)C(=O)Nc2ccccc2)cc1OC the results were JMJD2A Tudor inh -25%, G9a inh 17%, Sfp inh 9%, BAZ2B block -3% and HP1b chromo inh 13%.
Cc1ccc(C2CC2c2n[nH]c(=S)n2-c2cccc(C)c2)cc1 (stereo not drawn) was read as JMJD2A Tudor inh -27%[11.4 µM], G9a inh 14µM*, Sfp inh -16%, BAZ2B block -31% and HP1b chromo inh -19%.
For O=C(NCc1ccco1)C1c2ccccc2Oc2ccccc21 the results were JMJD2A Tudor inh 50µM*, G9a inh inconclusive, Sfp inh 40µM*, BAZ2B block -9% and HP1b chromo inh 1%.
For CCN1/C(=C/c2ccc3cc(C)ccc3[n+]2CC)Sc2cc(C)ccc21 the results were JMJD2A Tudor inh inconclusive, G9a inh 22µM*, Sfp inh inconclusive, BAZ2B block 40µM* and HP1b chromo inh -32%.
Screening Cc1n[nH]c(=S)n1/N=C/c1ccc(OCc2ccc(Cl)cc2)cc1 returned JMJD2A Tudor inh -21%, G9a inh inconclusive, Sfp inh -24%, BAZ2B block 3% and HP1b chromo inh 32%.
COc1ccc(-c2ccc(NS(=O)(=O)c3ccc(NC(C)=O)cc3)cc2)nn1 was read as JMJD2A Tudor inh -21%, G9a inh -3%[59 µM], BAZ2B block 0% and HP1b chromo inh 8%[57 µM].
`COc1cc(C(=O)NNC(=O)COc2ccccc2Cl)ccc1OCC(=O)N1CCOCC1` gave JMJD2A Tudor inh -8%, G9a inh -6%[2.33 µM], BAZ2B block 6% and HP1b chromo inh 20%.
O=[N+]([O-])c1ccc(-c2nnc3cccc(Cl)n23)cc1 was read as JMJD2A Tudor inh 56µM*, G9a inh 35µM*, Sfp inh 10%, BAZ2B block inconclusive and HP1b chromo inh 22%.
`Cc1cccc(-c2cc3nc(C)cc(NCCCN(C)C)n3n2)c1` gave JMJD2A Tudor inh -20%, G9a inh -36%[59 µM], Sfp inh 16%, BAZ2B block -4% and HP1b chromo inh 16%.

High-throughput results from PubChem BioAssay.
